In all, about 5,500 compounds went through this assay and about 2,000 (36%) were called active. Another 18% or so got no clear call; they are omitted. No stated cut-off is given here; in the data, active means normalized growth mostly below about 0.91 (no sharp cut-off); inconclusive means no clear call, values can overlap the other calls; inactive means mostly above about 0.92. Some of the results follow.
Test: chemical genetic growth profiling, strain panel (AID 1159580);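 further: tested at 20 µM; growth read once vehicle control cultures reached saturation at 30 °C; 1 = growth at the plate median or of vehicle wells; lower values mean less growth of the strain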
Conditions: growth OD

Measured: normalized growth

NC(=NCCC[C@H](N)C(=O)O)NC(CCC(=O)O)C(=O)O (stereo partly drawn)
inactive: S. cerevisiae deletion strains, locus YAL021C, strain ccr4, hits give low values 1 | S. cerevisiae deletion strains, locus YAL026C, strain drs2, hits give low values 1 | S. cerevisiae deletion strains, locus YAL030W, strain snc1, hits give low values 1 | S. cerevisiae deletion strains, locus YBL061C, strain skt5, hits give low values 1.01 | S. cerevisiae deletion strains, locus YBR009C, strain hhf1, hits give low values 1 | S. cerevisiae deletion strains, locus YBR021W, strain FUR4, hits give low values 1.02 | S. cerevisiae deletion strains, locus YBR023C, strain chs3, hits give low values 1.01 | S. cerevisiae deletion strains, locus YBR171W, strain sec66, hits give low values 1.02 | S. cerevisiae deletion strains, locus YBR229C, strain ROT2, hits give low values 1.01 | S. cerevisiae deletion strains, locus YBR231C, strain swc5, hits give low values 1.01 | S. cerevisiae deletion strains, locus YBR279W, strain paf1, hits give low values 0.998 | S. cerevisiae deletion strains, locus YCL011C, strain gbp2, hits give low values 1.01 | S. cerevisiae deletion strains, locus YCL016C, strain dcc1, hits give low values 1.01 | S. cerevisiae deletion strains, locus YCL029C, strain bik1, hits give low values 1.03 | S. cerevisiae deletion strains, locus YCL061C, strain MRC1, hits give low values 0.998 | S. cerevisiae deletion strains, locus YCL069W, strain vba3, hits give low values 1.01 | S. cerevisiae deletion strains, locus YCR088W, strain abp1, hits give low values 1.01 | S. cerevisiae deletion strains, locus YDL005C, strain med2, hits give low values 1.01 | S. cerevisiae deletion strains, locus YDL035C, strain GPR1, hits give low values 1.02 | S. cerevisiae deletion strains, locus YDL040C, strain nat1, hits give low values 1.01 | S. cerevisiae deletion strains, locus YDL074C, strain BRE1, hits give low values 1.05 | S. cerevisiae deletion strains, locus YDL101C, strain DUN1, hits give low values 1.01 | S. cerevisiae deletion strains, locus YDL185W, strain tfp1, hits give low values 1.01 | S. cerevisiae deletion strains, locus YDL192W, strain arf1, hits give low values 1.02 | S. cerevisiae deletion strains, locus YDR001C, strain nth1, hits give low values 1.01 | S. cerevisiae deletion strains, locus YDR069C, strain doa4, hits give low values 1.01 | S. cerevisiae deletion strains, locus YDR101C, strain arx1, hits give low values 1.04 | S. cerevisiae deletion strains, locus YDR137W, strain rgp1, hits give low values 0.992 | S. cerevisiae deletion strains, locus YDR159W, strain sac3, hits give low values 1.01 | S. cerevisiae deletion strains, locus YDR162C, strain NBP2, hits give low values 0.977 | S. cerevisiae deletion strains, locus YDR195W, strain ref2 0.974 | S. cerevisiae deletion strains, locus YDR297W, strain sur2, hits give low values 1.01 | S. cerevisiae deletion strains, locus YDR318W, strain mcm21, hits give low values 1 | S. cerevisiae deletion strains, locus YDR334W, strain swr1, hits give low values 1.01 | S. cerevisiae deletion strains, locus YDR335W, strain msn5, hits give low values 0.995 | S. cerevisiae deletion strains, locus YDR388W, hits give low values 1.02 | S. cerevisiae deletion strains, locus YDR392W, strain spt3, hits give low values 1.02 | S. cerevisiae deletion strains, locus YDR502C, strain sam2, hits give low values 1.01 | S. cerevisiae deletion strains, locus YEL003W, strain gim4, hits give low values 1 | S. cerevisiae deletion strains, locus YEL037C, strain rad23, hits give low values 1 | S. cerevisiae deletion strains, locus YEL061C, strain CIN8 (second series), hits give low values 1 | S. cerevisiae deletion strains, locus YEL061C, strain CIN8, hits give low values 1.01 | S. cerevisiae deletion strains, locus YER015W, strain faa2, hits give low values 1.01 | S. cerevisiae deletion strains, locus YER016W, strain bim1, hits give low values 1 | S. cerevisiae deletion strains, locus YER110C, hits give low values 1.01 | S. cerevisiae deletion strains, locus YER111C, strain swi4, hits give low values 0.996 | S. cerevisiae deletion strains, locus YER155C, strain BEM2 (second series), hits give low values 1.02 | S. cerevisiae deletion strains, locus YER155C, strain BEM2, hits give low values 1.01 | S. cerevisiae deletion strains, locus YER167W, strain BCK2, hits give low values 1.02 | S. cerevisiae deletion strains, locus YFR010W, strain ubp6, hits give low values 1.01 | S. cerevisiae deletion strains, locus YGL078C, strain dbp3, hits give low values 1.02 | S. cerevisiae deletion strains, locus YGL086W, strain mad1, hits give low values 1.04 | S. cerevisiae deletion strains, locus YGL167C, strain pmr1, hits give low values 1.01 | S. cerevisiae deletion strains, locus YGL173C, strain kem1, hits give low values 1.01 | S. cerevisiae deletion strains, locus YGL227W, strain vid30, hits give low values 1.01 | S. cerevisiae deletion strains, locus YGL240W, strain doc1, hits give low values 1.02 | S. cerevisiae deletion strains, locus YGL248W, strain PDE1, hits give low values 0.999 | S. cerevisiae deletion strains, locus YGL253W, strain hxk2, hits give low values 1.01 | S. cerevisiae deletion strains, locus YGR078C, strain PAC10, hits give low values 1.01 | S. cerevisiae deletion strains, locus YGR135W, strain pre9, hits give low values 1.04 | S. cerevisiae deletion strains, locus YGR252W, strain gcn5, hits give low values 0.991 | S. cerevisiae deletion strains, locus YHR013C, strain ard1, hits give low values 1.03 | S. cerevisiae deletion strains, locus YHR027C, strain rpn1, hits give low values 1.02 | S. cerevisiae deletion strains, locus YHR030C, strain SLT2, hits give low values 1.01 | S. cerevisiae deletion strains, locus YHR079C, strain IRE1 (second series), hits give low values 1 | S. cerevisiae deletion strains, locus YHR094C, strain hxt1, hits give low values 1.01 | S. cerevisiae deletion strains, locus YHR129C, strain ARP1, hits give low values 1.01 | S. cerevisiae deletion strains, locus YHR142W, strain chs7, hits give low values 1.02 | S. cerevisiae deletion strains, locus YHR200W, strain rpn10, hits give low values 1 | S. cerevisiae deletion strains, locus YIL066C, strain RNR3, hits give low values 1.01 | S. cerevisiae deletion strains, locus YIL073C, strain SPO22, hits give low values 1.06 | S. cerevisiae deletion strains, locus YIL125W, strain kgd1, hits give low values 1.02 | S. cerevisiae deletion strains, locus YIR030C, strain dcg1, hits give low values 1.01 | S. cerevisiae deletion strains, locus YJL092W, strain hpr5, hits give low values 1.01 | S. cerevisiae deletion strains, locus YJL095W, strain BCK1 (second series), hits give low values 1.01 | S. cerevisiae deletion strains, locus YJL095W, strain BCK1, hits give low values 1.01 | S. cerevisiae deletion strains, locus YJL115W, strain asf1, hits give low values 1 | S. cerevisiae deletion strains, locus YJL129C, strain trk1, hits give low values 1.01 | S. cerevisiae deletion strains, locus YJL134W, strain LCB3, hits give low values 1.01 | S. cerevisiae deletion strains, locus YJL154C, strain vps35, hits give low values 1.01 | S. cerevisiae deletion strains, locus YJL164C, strain tpk1, hits give low values 1.01 | S. cerevisiae deletion strains, locus YJL166W, strain qcr8, hits give low values 1.01 | S. cerevisiae deletion strains, locus YJL168C, strain set2, hits give low values 1.04 | S. cerevisiae deletion strains, locus YJL187C, strain SWE1 (second series), hits give low values 1 | S. cerevisiae deletion strains, locus YJL187C, strain SWE1, hits give low values 1 | S. cerevisiae deletion strains, locus YJR043C, strain POL32, hits give low values 1 | S. cerevisiae deletion strains, locus YKL009W, strain mrt4, hits give low values 1.03 | S. cerevisiae deletion strains, locus YKL068W, hits give low values 1 | S. cerevisiae deletion strains, locus YKL085W, strain MDH1 (second series), hits give low values 1.01 | S. cerevisiae deletion strains, locus YKL085W, strain MDH1, hits give low values 1.01 | S. cerevisiae deletion strains, locus YKL160W, strain elf1, hits give low values 1.02 | S. cerevisiae deletion strains, locus YKL190W, strain CNB1, hits give low values 1.01 | S. cerevisiae deletion strains, locus YKR001C, strain vps1, hits give low values 1.06 | S. cerevisiae deletion strains, locus YKR026C, strain gcn3, hits give low values 1.01 | S. cerevisiae deletion strains, locus YKR091W, strain srl3, hits give low values 1.01 | S. cerevisiae deletion strains, locus YLL001W, strain dnm1, hits give low values 1.01 | S. cerevisiae deletion strains, locus YLL026W, hits give low values 1.01 | S. cerevisiae deletion strains, locus YLL041C, strain sdh2, hits give low values 1.01 | S. cerevisiae deletion strains, locus YLR027C, strain aat2, hits give low values 0.998 | S. cerevisiae deletion strains, locus YLR039C, strain RIC1, hits give low values 1 | S. cerevisiae deletion strains, locus YLR058C, strain SHM2, hits give low values 1.01 | S. cerevisiae deletion strains, locus YLR102C, strain apc9, hits give low values 1.02 | S. cerevisiae deletion strains, locus YLR221C, strain rsa3, hits give low values 1.02 | S. cerevisiae deletion strains, locus YLR258W, strain gsy2, hits give low values 1.01 | S. cerevisiae deletion strains, locus YLR262C, strain YPT6 (second series), hits give low values 0.996 | S. cerevisiae deletion strains, locus YLR262C, strain YPT6, hits give low values 1.02 | S. cerevisiae deletion strains, locus YLR268W, strain sec22, hits give low values 1.04 | S. cerevisiae deletion strains, locus YLR320W, strain mms22, hits give low values 1.02 | S. cerevisiae deletion strains, locus YLR330W, strain CHS5, hits give low values 1.01 | S. cerevisiae deletion strains, locus YLR342W, strain FKS1 (second series), hits give low values 1.06 | S. cerevisiae deletion strains, locus YLR342W, strain FKS1, hits give low values 1.01 | S. cerevisiae deletion strains, locus YLR357W, strain rsc2, hits give low values 1.03 | S. cerevisiae deletion strains, locus YLR370C, strain arc18, hits give low values 1.01 | S. cerevisiae deletion strains, locus YLR371W, strain rom2, hits give low values 1.02 | S. cerevisiae deletion strains, locus YLR384C, strain iki3, hits give low values 0.996 | S. cerevisiae deletion strains, locus YLR418C, strain cdc73, hits give low values 1.01 | S. cerevisiae deletion strains, locus YML016C, strain PPZ1, hits give low values 1 | S. cerevisiae deletion strains, locus YML032C, strain rad52, hits give low values 1.02 | S. cerevisiae deletion strains, locus YML120C, strain ndi1, hits give low values 1 | S. cerevisiae deletion strains, locus YML124C, strain tub3, hits give low values 1.01 | S. cerevisiae deletion strains, locus YMR058W, strain fet3, hits give low values 1.01 | S. cerevisiae deletion strains, locus YMR078C, strain ctf18, hits give low values 1.01 | S. cerevisiae deletion strains, locus YMR125W, strain sto1, hits give low values 0.999 | S. cerevisiae deletion strains, locus YMR129W, hits give low values 0.997 | S. cerevisiae deletion strains, locus YMR205C, strain PFK2, hits give low values 1.02 | S. cerevisiae deletion strains, locus YMR223W, strain ubp8, hits give low values 0.985 | S. cerevisiae deletion strains, locus YMR231W, strain pep5, hits give low values 0.989 | S. cerevisiae deletion strains, locus YMR307W, strain GAS1, hits give low values 1 | S. cerevisiae deletion strains, locus YNL067W, strain RPL9B, hits give low values 0.995 | S. cerevisiae deletion strains, locus YNL071W, strain lat1, hits give low values 1.01 | S. cerevisiae deletion strains, locus YNL153C, strain GIM3, hits give low values 0.989 | S. cerevisiae deletion strains, locus YNL209W, strain ssb2, hits give low values 1 | S. cerevisiae deletion strains, locus YNL233W, strain BNI4, hits give low values 1.03 | S. cerevisiae deletion strains, locus YNL248C, strain rpa49, hits give low values 1.01 | S. cerevisiae deletion strains, locus YNL250W, strain rad50, hits give low values 1.02 | S. cerevisiae deletion strains, locus YNL271C, strain bni1, hits give low values 0.999 | S. cerevisiae deletion strains, locus YNL298W, strain CLA4, hits give low values 1.01 | S. cerevisiae deletion strains, locus YNL307C, strain MCK1, hits give low values 1.03 | S. cerevisiae deletion strains, locus YNL322C, strain KRE1 (second series), hits give low values 1.01 | S. cerevisiae deletion strains, locus YNL322C, strain KRE1, hits give low values 1.01 | S. cerevisiae deletion strains, locus YNR049C, strain mso1, hits give low values 1.02 | S. cerevisiae deletion strains, locus YNR052C, strain pop2, hits give low values 1.01 | S. cerevisiae deletion strains, locus YOL012C, strain htz1 1.47 | S. cerevisiae deletion strains, locus YOL147C, strain pex11, hits give low values 1.02 | S. cerevisiae deletion strains, locus YOR001W, strain rrp6, hits give low values 1.02 | S. cerevisiae deletion strains, locus YOR061W, strain CKA2, hits give low values 1.01 | S. cerevisiae deletion strains, locus YOR069W, strain VPS5, hits give low values 1.01 | S. cerevisiae deletion strains, locus YOR070C, strain gyp1, hits give low values 1 | S. cerevisiae deletion strains, locus YOR080W, strain dia2, hits give low values 0.999 | S. cerevisiae deletion strains, locus YOR083W, strain WHI5, hits give low values 1 | S. cerevisiae deletion strains, locus YOR106W, strain vam3, hits give low values 1.02 | S. cerevisiae deletion strains, locus YOR136W, strain idh2, hits give low values 1.05 | S. cerevisiae deletion strains, locus YOR144C, strain elg1, hits give low values 1.02 | S. cerevisiae deletion strains, locus YOR184W, strain ser1, hits give low values 1.01 | S. cerevisiae deletion strains, locus YOR265W, strain rbl2, hits give low values 1 | S. cerevisiae deletion strains, locus YOR270C, strain vph1, hits give low values 1.02 | S. cerevisiae deletion strains, locus YOR290C, strain snf2, hits give low values 1.02 | S. cerevisiae deletion strains, locus YOR316C, strain cot1, hits give low values 1.02 | S. cerevisiae deletion strains, locus YPL051W, strain arl3, hits give low values 0.995 | S. cerevisiae deletion strains, locus YPL078C, strain atp4, hits give low values 1 | S. cerevisiae deletion strains, locus YPL106C, strain sse1, hits give low values 1.02 | S. cerevisiae deletion strains, locus YPL240C, strain hsp82, hits give low values 1 | S. cerevisiae deletion strains, locus YPR119W, strain clb2, hits give low values 1.01 | S. cerevisiae deletion strains, locus YPR141C, strain kar3, hits give low values 1.01 | S. cerevisiae deletion strains, locus YPR163C, strain tif3, hits give low values 1.02 | S. cerevisiae deletion strains, locus YPR167C, strain met16, hits give low values 1.02 | S. cerevisiae deletion strains, strain wtn01, hits give low values 1.05 | S. cerevisiae strains, strain wild type, hits give low values 1.01
